For 90 compounds, max activation results are on record in PubChem BioAssay AID652048 (National Center for Advancing Translational Sciences (NCATS), 2013).

Among all 410,000 compounds or so, about 2,400 (0.59%) were called active. Rule as the data show it: active = max activation above about 30%; inactive = the rest. The sample as a whole holds a higher share of actives than the screen did.

Sequence of D(3) dopamine receptor (Homo sapiens) (P35462 whole entry, looked up): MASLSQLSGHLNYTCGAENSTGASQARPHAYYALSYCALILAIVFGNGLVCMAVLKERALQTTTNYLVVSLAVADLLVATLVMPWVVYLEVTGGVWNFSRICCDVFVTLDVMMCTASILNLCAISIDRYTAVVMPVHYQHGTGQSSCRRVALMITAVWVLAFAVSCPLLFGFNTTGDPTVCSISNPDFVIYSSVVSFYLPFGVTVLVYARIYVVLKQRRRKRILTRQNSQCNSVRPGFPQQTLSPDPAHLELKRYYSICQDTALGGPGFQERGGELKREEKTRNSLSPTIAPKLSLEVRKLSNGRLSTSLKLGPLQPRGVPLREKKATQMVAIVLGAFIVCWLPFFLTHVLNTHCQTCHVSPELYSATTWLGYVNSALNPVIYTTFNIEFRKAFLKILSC

This experiment has as its target D(3) dopamine receptor (Homo sapiens) (UniProt P35462). Kind of experiment: qHTS of D3 Dopamine Receptor Agonist: qHTS. Also: 0% is about no effect. To be noted: D3R DiscoveRx beta-arrestin cells, luminescence, 90 min; stronger effect = higher value. The method in brief: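 Agonist-mode cell screen: cells plated at 1500/well and incubated overnight at 37 °C, then exposed to library compounds for 90 min at 37 °C. Detection reagent was added for 30–60 min at room temperature, and luminescence was read.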
With `N#C/C(=C\c1cccc(F)c1)c1nc(-c2cc3c(ccc4ccccc43)oc2=O)cs1`, the max activation is 4.13% (inactive).
As for `Cc1ccc(N2C(=O)C(NC(=O)c3c(F)cccc3F)(C(F)(F)F)C3=C2CC(C)(C)CC3=O)cc1` (stereo not given), the max activation was -17.5% (inactive).
On to `CCC(=O)N1CCc2cc(S(=O)(=O)NC(C(=O)Nc3ccc(C(C)=O)cc3)C(C)C)ccc21` (stereo not given), for which the max activation was -16.2% (inactive).
For `Cc1ccc(CNC(=O)c2ccccc2CCc2ccccc2)cc1`, the max activation was 31.4% (active).
To `O=C1CC(c2nnc(Cc3ccc(Cl)cc3)o2)CN1c1ccccc1` (stereo not given) belongs 10.5% (inactive).
With `COCc1cccc(-c2csc(C(O)c3ccc(F)cc3)n2)c1` (stereo not given), the max activation is -13.4% (inactive).
In the case of `CCc1ccc(C(=O)NC(=S)Nc2ccccc2N2CCOCC2)cc1` it was -1.31% (inactive).
In the case of `CCc1cc2c(N3CCN(c4nnc(CC)s4)CC3)ncnc2s1` it was 13.8% (inactive); in that of `CCc1ccccc1N1C(=O)CN(S(=O)(=O)CC)CC1(C)C(=O)NC1CCCCC1` (stereo not given), -18.4% (inactive); in that of `O=C(CN1CCN(c2ccccn2)CC1)NCc1cccs1`, -2.33% (inactive).
To `COc1ccc(CCn2ccc(O)c(Cc3ccc(Cl)cc3Cl)c2=O)cc1OC` belongs -10.8% (inactive).
As to `CC(C)(C)C1C/C(=C/c2ccco2)C(=O)/C(=C/c2ccco2)C1` (stereo not given), the max activation was -7.15% (inactive).
For `O=C1C(c2[nH]c3ccccc3c2O)=Nc2ccccc21`, the max activation is -8.96% (inactive).
With `COc1cc(NS(=O)(=O)c2ccc3c(c2)OCC(C(=O)N2CCCC2)O3)cc(OC)c1` (stereo not given), the max activation was 19.5% (inactive).
Turning to `Cc1ccc(C)c(N2C(=O)N(Cc3c(F)cccc3Cl)c3ccccc3S2(=O)=O)c1`, the max activation is 64.6% (active).
In the case of `CCOC(=O)c1[nH]cnc1C(=O)Nc1ccccc1C` it was 4.49% (inactive); in that of `Cc1ccccc1Nc1nc(N)nc(COC(=O)CCC(=O)c2ccc(F)cc2)n1`, 2.22% (inactive).
Turning to `Cc1cnc(CN(C)C(=O)CC2C(=O)NCCN2Cc2cccc(F)c2F)[nH]1` (stereo not given), the max activation is 4.65% (inactive).
Turning to `O=CN1CCN(C(=O)c2ccc(Br)o2)CC1`, the max activation is -4.54% (inactive).
As to `Cc1cccc(NC(=O)N2CCC(CN3CCc4ccccc4C3)CC2)c1C`, the max activation was -18.9% (inactive).
As for `Cc1ccc(C)c(N2CCN(C(=O)CCc3c(C)nc4c(c3C)c(=O)n(C)c(=O)n4C)CC2)c1`, the max activation is 1.37% (inactive).
To `Cc1ccc2[nH]c3c(=O)n(CC(=O)NC(C)C)ncc3c2c1` belongs 2.56% (inactive).
In the case of `COc1ccc(Cl)cc1NC(=O)Cn1c(=O)c2ccccc2n2nncc12`, the max activation was -7.09% (inactive).
To `Cc1cc2nc(-c3ccc(NC(=O)c4cc5ccccc5o4)cc3)oc2cc1C` belongs 2.05% (inactive).
To `COC(=O)C1[C@H]2SC(C)(C)C(C(=O)OC)N2C(=O)N1Cc1nc2ccccc2s1` (stereo not given in full) belongs 37.5% (active); to `Cc1cccc(CNC(=O)c2cnc3sc(N4CCCCC4)nn3c2=O)c1`, 6.54% (inactive).
To `CO/N=C(/C(=O)N[C@@H]1C(=O)N2C(C(=O)O)=C(Cn3nnc(C)n3)CS[C@H]12)c1csc(N)n1` belongs -4.25% (inactive); to `O=C1c2ccccc2S(=O)(=O)N1Cc1c(F)cccc1Cl`, -0.264% (inactive).
Consider `COc1ccccc1CNS(=O)(=O)c1cc(Br)cc2c1N(C(C)=O)C(C)C2` (stereo not given), for which the max activation was -15.9% (inactive).
Turning to `CCOc1cc(/C=C(\C#N)C(=O)Nc2ccccc2C)ccc1OCc1cc(=O)n2nc(CC)sc2n1`, the max activation was -12.7% (inactive).
On to `COc1cc2c(-c3ccc4c(c3)OCO4)c(-c3ccsc3)oc(=O)c2cc1OC`, for which the max activation was 30.4% (active).
In the case of `CCc1ccc(OCC(O)CN2CCN(CCO)CC2)cc1` (stereo not given) it was -6.12% (inactive); in that of `Cc1ccc(CSc2nc3cccnc3n2Cc2ccc(C(=O)NC3CC3)cc2)cc1`, 2.04% (inactive).
Consider `O=C(CSc1nc2ccccc2c(=O)[nH]1)Nc1nc(-c2ccc(Br)cc2)cs1`, for which the max activation was 37.7% (active).
As to `CCc1ccc(-n2c(=S)sc3c(=O)n(-c4ccccc4OC)c(=S)[nH]c32)cc1`, the max activation was 0.277% (inactive).
In the case of `NC(=O)C(=O)N/N=C/c1ccc([N+](=O)[O-])o1` it was -13.9% (inactive); in that of `COc1ccccc1N1CCN(c2ncnc3onc(-c4cccc(Cl)c4)c23)CC1`, 7.08% (inactive).
In the case of `Cc1cc(C)cc(Nc2ncnc3onc(-c4ccc(F)cc4)c23)c1` it was 9.02% (inactive); in that of `CCCCn1c(SCC(=O)NCC2CCCO2)nc2ccc(N3CCOCC3)cc2c1=O` (stereo not given), 33% (active); in that of `COc1ccc(C(=O)NC2CCCc3c2cnn3-c2cccc(C)c2C)c(OC)n1` (stereo not given), 48.2% (active).
For `COc1ccc(S(=O)(=O)NCc2cccn2Cc2cccc(C)c2)cc1Cl`, the max activation is -14.5% (inactive).
In the case of `Cc1nc(CN(C)C(=O)CC2C(=O)NCCN2Cc2ccc(F)cc2)cs1` (stereo not given) it was 0.365% (inactive); in that of `Cc1cccc(OCC(O)CN2CCN(CCN3C(=O)c4cccc5cccc(c45)C3=O)CC2)c1C` (stereo not given), -7.59% (inactive).
In the case of `Cc1ccsc1C1C(C#N)=C(N)OC2=C1C(=O)CC(C)C2` (stereo not given) it was 1.57% (inactive); in that of `Cc1ccccc1Nc1nn2c(=O)c3ccc(C(=O)NCCc4ccc(Cl)cc4)cc3nc2s1`, 4.22% (inactive).
As to `C=CCSC1=C(C#N)C(c2cc(Br)c(O)c(OC)c2)CC(=O)N1` (stereo not given), the max activation was 9.82% (inactive).
To `Cc1c(NS(=O)(=O)c2cc(C(=O)NCCc3ccc(F)cc3)cc(Cl)c2Cl)c(=O)n(-c2ccccc2)n1C` belongs 0.49% (inactive).
In the case of `CCCC(=O)Nc1ccc(NC(=O)c2sc3ccccc3c2Cl)cc1` it was -7.19% (inactive); in that of `Cc1ccc(NC(=O)CN(C)C(=O)Cn2nnc(-c3ccccc3)n2)cc1`, 5.42% (inactive); in that of `COc1ccccc1N1CCN(c2ccc(=O)n(CC(=O)NCc3ccc(OC(C)C)cc3)n2)CC1`, -15.8% (inactive).
In the case of `CC(C)=CCc1c(O)c(CC=C(C)C)c2occ(-c3ccc(O)cc3)c(=O)c2c1O`, the max activation was 84.1% (active).
Regarding `CCCn1c2ccccc2c2cnn(CC(=O)N3CCCC(C(=O)OCC)C3)c(=O)c21` (stereo not given), the max activation is 6.55% (inactive).
In the case of `COc1ccc(/C=C/C(=O)c2cc(Br)ccc(=O)c2O)cc1` it was -1.59% (inactive); in that of `O=C(CN1CCN(c2ccccn2)CC1)Nc1ccc(Br)cc1`, 45.2% (active).
To `COc1cc(CN(C(=O)c2ccccc2Br)c2ccccn2)cc(OC)c1OC` belongs -5.51% (inactive); to `Cc1ccccc1CNC(=O)c1cccc(NC(=O)c2nsc3ccccc23)c1`, 8.47% (inactive); to `C/C(CC(=O)NCc1ccc(Cl)cc1)=N\NC(=O)COc1ccc(C)cc1Br`, -14.3% (inactive).
To `CCCCC(NS(=O)(=O)c1ccc(C)cc1)C(=O)Oc1ccc2c3c(c(=O)oc2c1)CCC3` (stereo not given) belongs 51.9% (active).
As to `Cn1c(=O)c(=O)n(C)c2cc(S(=O)(=O)CCC(=O)N3CCCCC3)ccc21`, the max activation is -3.93% (inactive).
To `CCC1(C)CC(=O)NC1=O` (stereo not given) belongs -5.68% (inactive); to `Cc1oc2ncnc(N3CCCCC3)c2c1C(=O)N1CCN(c2cccc(Cl)c2)CC1`, -5.06% (inactive).
With `CC(C)c1ccc(OCC(O)CN2CCN(c3ccccn3)CC2)cc1` (stereo not given), the max activation was 42.2% (active).
In the case of `CC(=O)c1ccc(NC(=O)CCc2nc(-c3ccc(C)cc3)no2)cc1`, the max activation was 2.51% (inactive).
In the case of `CC1(C)S[C@@H]2[C@H](N=CN3CCCCCC3)C(=O)N2[C@H]1C(=O)O` it was -22.5% (inactive); in that of `Cc1ccccc1-n1c(SCC(=O)Nc2cccc3ccccc23)nc(O)cc1=O`, 0.0019% (inactive); in that of `COc1ccc(C2(C#N)CCC(C(=O)O)CC2)cc1OC1CCCC1` (stereo not given), -0.732% (inactive).
To `COc1ccc(CCNc2ncnc3c2cnn3-c2ccc(C)cc2)cc1` belongs 11.8% (inactive); to `CCOC(=O)c1ccc(NC(=O)c2nc[nH]c2C(=O)NCc2ccccc2)cc1`, 56.5% (active); to `CCN(CC)S(=O)(=O)c1ccc2c(c1)N(CC(=O)NCC(C)c1ccccc1)C(=O)CO2` (stereo not given), -18.9% (inactive).
On to `CC(C)(C)OC(=O)N1CCN(C(=O)c2[nH]c(C(F)(F)F)nc2-c2ccccc2)CC1`, for which the max activation was -1.11% (inactive).
In the case of `Cc1ccc(-n2c(SCC(=O)Nc3ncc(Cl)cc3Cl)nc3ccccc32)cc1` it was 39.8% (active); in that of `COC(=O)c1ccc(OC(=O)c2nn(C)cc2Cl)c(OC)c1`, 1.35% (inactive).
With `Cc1nnc(C(=O)NC(C)(C)c2nc(C(=O)NCc3ccc(F)cc3)c(O)c(=O)n2C)o1`, the max activation is 4.42% (inactive).
With `O=C(Nc1cccc(C(F)(F)F)c1)c1cc(Br)cc(Br)c1O`, the max activation is 0.389% (inactive).
In the case of `CSc1nc(-c2ccco2)nn1C(=O)c1ccccc1Cl` it was 32.7% (active); in that of `COc1cc(OC)cc(C(=O)NCC(=O)OCc2csc(-c3ccccc3)n2)c1`, -7.01% (inactive).
On to `COC(=O)c1cc(NC(=O)CCc2c(C)nc3c4c(C)cc(C)nc4nn3c2C)cc(C(=O)OC)c1`, for which the max activation is -21.8% (inactive).
In the case of `CC/C(=N\NC(=O)c1ccccc1Cl)c1ccc(Br)s1` it was 5.71% (inactive).
For the compound `CC(=O)O[C@H]1CC[C@@]2(C)C(=CC[C@@H]3[C@@H]2CC[C@]2(C)C(c4cccnc4)=CC[C@@H]32)C1`, the max activation was 6.91% (inactive).
In the case of `Cc1c(NS(=O)(=O)c2ccc(Cl)cc2)c(=O)n(-c2ccccc2)n1C` it was 0.215% (inactive).
As for `Cc1ccc(Cl)cc1N1CCN(C(=O)c2cccn3c(=O)c4cc(Cl)ccc4nc23)CC1`, the max activation is 1.63% (inactive).
In the case of `CCn1cc(C(=O)NCCc2ccccc2)c(=O)c2cc(S(=O)(=O)N3CCCCCC3)ccc21` it was -2.07% (inactive); in that of `Cc1ccc(C(=O)COC(=O)CCN2C(=O)C3C4CCC(C4)C3C2=O)cc1C` (stereo not given), -16.9% (inactive); in that of `CSc1ncnc2c1ncn2CCCNCc1ccco1`, -2.72% (inactive).
To `Fc1ccc2[nH]c3c(N4CCSCC4)ncnc3c2c1` belongs 42.3% (active); to `COc1ccc(-c2nc3cnccn3c2NC(C)(C)CC(C)(C)C)cc1O`, 4.14% (inactive); to `COc1ccc(OC)c(CN2CCN(C(=O)CNC(=O)c3cc(C)cc(C)c3)CC2)c1`, 48.9% (active).
In the case of `COc1ccc(OC)c(-c2c(=O)n(OCc3ccccc3Br)c3ccccc3[n+]2[O-])c1` it was -6.63% (inactive); in that of `NS(=O)(=O)c1ccc(NC(=O)/C=C/c2ccccc2Cl)cc1`, 2.71% (inactive); in that of `Cc1ccc(NC(=O)c2nc(S(=O)(=O)Cc3cccc(C)c3)ncc2Cl)cc1`, -23.7% (inactive).
